# “And” between values parts separate entries of the source, which are not always exact repeats. Equal values may be shown once. Records with an inconclusive call do not appear. A structure can be active in one record and inactive in another. The source made the active and inactive calls. Rule for the calls: active = hit-call score of the fitted dose curve at least 0.9, where 1 is the maximum; inconclusive = response in the unintended direction; inactive = score below 0.9.
# Experiments:
# [1] = ACEA_ER_AUC_viability: ACEA Biosciences xCELLigence Real-Time Cell Analysis on Estrogen Receptor Agonism for Viability (AID 2283782);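 note: continuous compound exposure with impedance area under curve over 80 h; hit means loss of impedance signal meaning reduced cell growth or viability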
# Outline: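 T-47D human breast cells in phenol red-free RPMI1640 with 10% charcoal-stripped FBS were dosed with an 8-point 1:4 dilution series from 100 uM top final concentration, in duplicate. Impedance-based growth was followed for 80 h; AUC analysed versus DMSO.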
# AR (gene 367) [2] = biological target: AR (gene 367) (UniProt P10275); test: ACEA_AR_antagonist_80hr: ACEA Biosciences xCELLigence Real-Time Cell Analysis on Androgen Receptor Antagonism for Proliferation (AID 2283787);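 note: hits lower the impedance growth signal relative to DMSO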
# Chain of AR (gene 367) (P10275 whole entry, looked up): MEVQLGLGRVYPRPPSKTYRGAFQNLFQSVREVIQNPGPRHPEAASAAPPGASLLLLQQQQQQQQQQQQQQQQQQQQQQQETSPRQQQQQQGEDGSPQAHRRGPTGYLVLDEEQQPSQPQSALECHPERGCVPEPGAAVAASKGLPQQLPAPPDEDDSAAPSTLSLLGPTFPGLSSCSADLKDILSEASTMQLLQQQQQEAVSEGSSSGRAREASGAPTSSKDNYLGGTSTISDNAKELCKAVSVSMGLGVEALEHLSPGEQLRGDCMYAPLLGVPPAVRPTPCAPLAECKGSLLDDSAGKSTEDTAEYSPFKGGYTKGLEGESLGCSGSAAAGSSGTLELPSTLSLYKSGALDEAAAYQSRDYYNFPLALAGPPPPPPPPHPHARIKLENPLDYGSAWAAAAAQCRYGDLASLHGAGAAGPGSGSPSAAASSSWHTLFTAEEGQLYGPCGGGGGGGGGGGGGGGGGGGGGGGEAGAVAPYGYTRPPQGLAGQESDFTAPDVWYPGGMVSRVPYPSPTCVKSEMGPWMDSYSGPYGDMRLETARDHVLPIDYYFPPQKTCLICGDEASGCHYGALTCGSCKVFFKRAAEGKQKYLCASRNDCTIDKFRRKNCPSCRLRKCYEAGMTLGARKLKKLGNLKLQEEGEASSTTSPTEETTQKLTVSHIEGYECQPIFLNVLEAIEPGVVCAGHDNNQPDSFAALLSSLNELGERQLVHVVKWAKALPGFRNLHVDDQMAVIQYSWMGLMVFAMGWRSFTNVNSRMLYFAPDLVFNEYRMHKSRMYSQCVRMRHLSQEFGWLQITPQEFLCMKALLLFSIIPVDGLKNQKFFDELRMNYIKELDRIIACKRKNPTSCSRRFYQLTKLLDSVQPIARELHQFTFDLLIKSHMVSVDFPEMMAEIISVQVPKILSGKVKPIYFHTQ
# Outline: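 Impedance readout (RT-CES), 80 h post-dose; loss-of-signal vs DMSO baseline. 22Rv1 cells in assay medium. Compounds: 8-pt 1:4 series, max 100 uM final, up to 0.5% DMSO; n = 2.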
# [3] = ATG_M_06_XSP2: Attagene TRANS-FACTORIAL Multi-Species (XSP2) HepG2 Assay for M06 Transcription Factor (Internal Marker) (AID 2283811);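 note: internal background marker reporter mRNA measured by RT-PCR and capillary electrophoresis; hits are increases in signal above the DMSO baseline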
# Outline: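 HepG2 cells transiently transfected with GAL4-UAS multi-reporter constructs, dosed 24 h with 3 nM 6-alpha-fluorotestosterone plus 1.5 nM norgestrel present to stimulate androgen receptor. Reporter mRNA quantified by RT-PCR, 6-FAM labelling, HpaI digestion and capillary electrophoresis; gain-of-signal fitted versus DMSO baseline.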
# [4] = system: turtle Estrogen Receptor (ERa), gene 101933533; test: ATG_trERa_XSP2: Attagene TRANS-FACTORIAL Multi-Species (XSP2) HepG2 Assay for turtle Estrogen Receptor (ERa) (AID 2283812);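 note: human HepG2 liver cells transiently expressing turtle ERa-Gal4 chimeric receptor; actives raise reporter signal above DMSO so AC50 reflects agonist activity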
# Outline: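 HepG2 cells transiently transfected with GAL4-UAS reporter units expressing turtle ERa-Gal4 chimera. Reporter mRNA measured after 24 h dosing by RT-PCR, fluorescent labelling and capillary electrophoresis; gain of signal fitted versus DMSO.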
# [5] = biological target: zebrafish Estrogen Receptor (ER1), esr1 (gene 259252) (UniProt P57717); test: ATG_zfER1_XSP2: Attagene TRANS-FACTORIAL Multi-Species (XSP2) HepG2 Assay for zebrafish Estrogen Receptor (ER1) (AID 2283816)
# Chain of zebrafish Estrogen Receptor (ER1), esr1 (gene 259252) (P57717 whole entry, looked up, the tested form may be a part): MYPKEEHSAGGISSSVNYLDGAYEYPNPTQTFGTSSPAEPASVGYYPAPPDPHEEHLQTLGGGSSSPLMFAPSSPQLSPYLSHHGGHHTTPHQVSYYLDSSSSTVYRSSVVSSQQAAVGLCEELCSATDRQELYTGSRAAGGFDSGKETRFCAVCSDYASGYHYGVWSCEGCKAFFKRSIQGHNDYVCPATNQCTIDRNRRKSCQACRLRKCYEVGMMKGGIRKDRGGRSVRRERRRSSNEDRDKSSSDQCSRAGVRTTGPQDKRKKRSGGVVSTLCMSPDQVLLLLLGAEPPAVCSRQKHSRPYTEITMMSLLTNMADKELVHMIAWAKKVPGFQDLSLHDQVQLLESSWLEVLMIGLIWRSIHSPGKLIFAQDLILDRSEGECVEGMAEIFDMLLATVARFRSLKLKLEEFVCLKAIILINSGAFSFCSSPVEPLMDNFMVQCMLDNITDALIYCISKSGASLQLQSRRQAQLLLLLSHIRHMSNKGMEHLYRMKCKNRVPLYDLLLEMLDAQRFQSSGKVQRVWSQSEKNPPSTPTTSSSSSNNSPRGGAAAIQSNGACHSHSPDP
# Outline: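 HepG2 cells transiently transfected with a GAL4-UAS reporter and a chimeric zebrafish ER1-Gal4 construct, dosed 24 h. Reporter mRNA quantified by RT-PCR, labelling, HpaI digestion and capillary electrophoresis, relative to DMSO.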
# [6] = STM_H9_NormalizedViability: Cytotoxicity Assessment at 120 hours in the Stemina devTOX quickPredict H9 human embryonic stem cell (hESC)-based Assay (AID 2283784)
# Outline: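 Pluripotent H9 cells dosed, fresh medium plus compound q24h → cell layer read by CellTiter-Fluor → RFU blank-corrected, normalized to DMSO 0.1% mean. Loss-of-signal fit, DMSO as baseline.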
# [7] = biological target: Estrogen receptor beta (Homo sapiens) (UniProt Q92731); test: ATG_hERb_XSP2: Attagene TRANS-FACTORIAL Multi-Species (XSP2) HepG2 Assay for human Estrogen Receptor (ERb) (AID 2283813);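 note: actives raise reporter mRNA above DMSO so AC50 reflects agonist induction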
# Chain of Estrogen receptor beta (Homo sapiens) (Q92731 whole entry, looked up, the tested form may be a part): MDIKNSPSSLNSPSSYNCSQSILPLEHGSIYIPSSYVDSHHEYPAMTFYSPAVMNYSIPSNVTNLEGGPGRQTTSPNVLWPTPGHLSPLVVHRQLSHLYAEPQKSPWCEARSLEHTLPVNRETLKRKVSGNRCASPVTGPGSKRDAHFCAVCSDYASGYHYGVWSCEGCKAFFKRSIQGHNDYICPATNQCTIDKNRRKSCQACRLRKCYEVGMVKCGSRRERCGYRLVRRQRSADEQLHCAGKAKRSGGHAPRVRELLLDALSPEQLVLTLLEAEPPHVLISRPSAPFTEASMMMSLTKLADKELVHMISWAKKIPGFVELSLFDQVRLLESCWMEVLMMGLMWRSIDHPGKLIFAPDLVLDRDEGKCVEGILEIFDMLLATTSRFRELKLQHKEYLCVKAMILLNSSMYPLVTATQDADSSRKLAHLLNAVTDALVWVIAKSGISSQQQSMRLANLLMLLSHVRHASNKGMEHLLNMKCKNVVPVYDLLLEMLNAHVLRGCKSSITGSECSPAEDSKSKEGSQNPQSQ
# Outline: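 HepG2 cells transiently transfected with GAL4-UAS reporter units and chimeric human ERb-Gal4, 24 h exposure. Reporter mRNA quantified by RT-PCR with FAM labelling, HpaI digestion and capillary electrophoresis; gain of signal versus DMSO.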
# [8] = biological target: GAL4 Transcription Factor (Internal Marker), GAL4 (gene 855828) (UniProt P04386); test: ATG_GAL4_XSP2: Attagene TRANS-FACTORIAL Multi-Species (XSP2) HepG2 Assay for GAL4 Transcription Factor (Internal Marker) (AID 2283814);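 note: GAL4 reporter mRNA background control in MRTU transfected cells not a receptor target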
# Chain of GAL4 Transcription Factor (Internal Marker), GAL4 (gene 855828) (P04386 whole entry, looked up, the tested form may be a part): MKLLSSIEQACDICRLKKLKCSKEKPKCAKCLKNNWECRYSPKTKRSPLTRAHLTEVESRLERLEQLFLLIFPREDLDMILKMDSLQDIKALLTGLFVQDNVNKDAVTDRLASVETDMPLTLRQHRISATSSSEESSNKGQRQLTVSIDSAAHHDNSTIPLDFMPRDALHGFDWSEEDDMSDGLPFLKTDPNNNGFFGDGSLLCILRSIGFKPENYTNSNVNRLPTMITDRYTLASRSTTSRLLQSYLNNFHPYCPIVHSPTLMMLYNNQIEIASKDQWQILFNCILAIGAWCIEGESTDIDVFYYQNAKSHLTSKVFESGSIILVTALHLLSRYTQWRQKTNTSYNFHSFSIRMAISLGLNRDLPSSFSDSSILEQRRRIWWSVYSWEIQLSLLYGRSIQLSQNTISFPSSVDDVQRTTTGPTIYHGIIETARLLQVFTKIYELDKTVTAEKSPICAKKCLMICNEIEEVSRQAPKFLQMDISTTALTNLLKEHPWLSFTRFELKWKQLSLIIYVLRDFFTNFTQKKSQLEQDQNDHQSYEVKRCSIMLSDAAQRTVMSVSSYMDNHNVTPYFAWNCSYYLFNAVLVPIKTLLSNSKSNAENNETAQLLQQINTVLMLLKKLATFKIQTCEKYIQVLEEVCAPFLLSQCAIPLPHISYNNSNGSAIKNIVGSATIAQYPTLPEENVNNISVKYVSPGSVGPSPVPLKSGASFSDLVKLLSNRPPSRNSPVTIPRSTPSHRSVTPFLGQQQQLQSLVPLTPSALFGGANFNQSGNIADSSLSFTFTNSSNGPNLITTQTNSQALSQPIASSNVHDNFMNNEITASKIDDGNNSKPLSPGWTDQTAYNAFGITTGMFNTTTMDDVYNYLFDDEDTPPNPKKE
# Outline: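 HepG2 cells transiently transfected with GAL4-UAS reporter units, stimulated with 3 nM 6-alpha-fluorotestosterone plus 1.5 nM norgestrel, dosed 24 h. Reporter mRNA by RT-PCR/capillary electrophoresis; gain-of-signal fit versus DMSO, background control.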
# [9] = system: turtle Androgen Receptor (AR), gene 101947425; test: ATG_trAR_XSP2: Attagene TRANS-FACTORIAL Multi-Species (XSP2) HepG2 Assay for turtle Androgen Receptor (AR) (AID 2283815);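 for AC50: potency for gain of reporter signal meaning activation above DMSO baseline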
# Outline: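 HepG2 cells transiently transfected with GAL4-UAS reporter units for chimeric NR-Gal4 receptors; 24 h dosing in presence of 3 nM 6-alpha-fluorotestosterone and 1.5 nM norgestrel. Reporter mRNA by RT-PCR and capillary electrophoresis, gain of signal versus DMSO.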
# [10] = biological target: chicken Estrogen Receptor (ERa), ESR1 (gene 396099) (UniProt P06212); test: ATG_chERa_XSP2: Attagene TRANS-FACTORIAL Multi-Species (XSP2) HepG2 Assay for chicken Estrogen Receptor (ERa) (AID 2283817);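 note: actives raise reporter signal above DMSO so AC50 reflects ER activation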
# Chain of chicken Estrogen Receptor (ERa), ESR1 (gene 396099) (P06212 whole entry, looked up, the tested form may be a part): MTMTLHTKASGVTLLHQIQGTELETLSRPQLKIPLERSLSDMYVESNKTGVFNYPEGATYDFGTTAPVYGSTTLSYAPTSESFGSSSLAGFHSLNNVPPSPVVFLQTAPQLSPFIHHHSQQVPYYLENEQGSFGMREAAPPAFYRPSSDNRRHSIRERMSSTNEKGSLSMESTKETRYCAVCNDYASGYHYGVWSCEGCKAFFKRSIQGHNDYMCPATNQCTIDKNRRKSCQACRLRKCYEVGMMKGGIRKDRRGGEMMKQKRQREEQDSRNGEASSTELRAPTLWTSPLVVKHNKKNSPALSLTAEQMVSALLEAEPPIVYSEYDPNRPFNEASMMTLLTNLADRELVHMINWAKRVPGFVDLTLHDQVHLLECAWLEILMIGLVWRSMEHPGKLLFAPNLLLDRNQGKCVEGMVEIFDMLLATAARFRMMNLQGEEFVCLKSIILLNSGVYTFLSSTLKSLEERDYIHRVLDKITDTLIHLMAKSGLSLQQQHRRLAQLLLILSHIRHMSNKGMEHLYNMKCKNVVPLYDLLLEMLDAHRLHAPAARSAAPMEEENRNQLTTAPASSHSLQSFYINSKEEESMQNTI
# Outline: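 HepG2 cells transiently transfected with multiplexed GAL4-UAS reporter units expressing chimeric chicken ERa-Gal4; 24 h compound exposure. Reporter mRNA measured by RT-PCR with 6-FAM labelling, HpaI digestion and capillary electrophoresis; gain-of-signal fitted versus DMSO.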
# AR (gene 367) [11] = biological target: AR (gene 367) (UniProt P10275); test: ACEA_AR_agonist_80hr: ACEA Biosciences xCELLigence Real-Time Cell Analysis on Androgen Receptor Agonism for Proliferation (AID 2283783);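 note: hits increase impedance growth signal above DMSO baseline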
# Outline: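 22Rv1 human prostate cancer cells were seeded after preconditioning in assay medium and monitored overnight, then dosed in an eight-point 1:4 dilution series from 100 uM (≤0.5% DMSO). Impedance-based growth was read at 80 h, gain-of-signal versus DMSO.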
smiles,measurement,setting,value
N#Cc1ccc(C(c2ccc(C#N)cc2)n2cncn2)cc1,outcome,[1],inactive
same,outcome,AR (gene 367) [2],inactive
CCCCCCCCCCCCCC(=O)OC(C)C,outcome,[1],inactive
same,outcome,AR (gene 367) [2],inactive
N#Cc1ccc(C2CCCc3cncn32)cc1 (stereo not given),outcome,[3],inactive
same,outcome,[4],inactive
same,outcome,[5],inactive
CC(CCC(=O)O)(c1ccc(O)cc1)c1ccc(O)cc1,AC50,[6],49.4 nM (active)
same,outcome,[3],inactive
same,outcome,[4],inactive
same,outcome,[7],inactive
same,outcome,[8],inactive
same,outcome,[9],inactive
same,AC50,[5],134 µM (active)
same,outcome,[5],inactive
same,outcome,[10],inactive
CC(C)CC(=O)OCc1ccccc1,AC50,[1],50 µM (active)
CC1CCC(=O)C1=O (stereo not given),AC50,[1],10.3 µM (active)
CCCCCCCCCC(C)=O,outcome,[1],inactive
same,outcome,AR (gene 367) [2],inactive
C=C1C[C@H]2[C@@H]3C=C(C)C4=CC(=O)CC[C@]4(C)[C@H]3CC[C@]2(C)[C@@]1(OC(C)=O)C(C)=O,outcome,AR (gene 367) [11],inactive
same,AC50,AR (gene 367) [2],152 nM (active)
same,outcome,[8],inactive
same,outcome,[5],inactive
Clc1cccnc1,outcome,[1],inactive
CC(C)(c1ccccc1)c1ccc(Nc2ccc(C(C)(C)c3ccccc3)cc2)cc1,outcome,[1],inactive
COc1ccc(-c2coc3cc(O)cc(O)c3c2=O)cc1,outcome,[3],inactive
same,AC50,[4],1.27 µM (active) and 161 nM (active)
same,AC50,[7],83.6 nM (active) and 65.3 nM (active)
same,AC50,[9],1.81 µM (active)
same,AC50,[5],4.02 µM (active) and 458 nM (active)
same,AC50,[10],1.24 µM (active) and 200 nM (active)
COc1cc(O)c(C(=O)c2ccccc2)cc1S(=O)(=O)O,AC50,AR (gene 367) [11],22.8 nM (active)
CCCC/C=C/C=C\C=O,AC50,[1],88.9 µM (active)
Oc1ccccc1Cc1ccccc1O,outcome,[6],inactive
same,outcome,[3],inactive
same,AC50,[4],26.9 µM (active)
same,outcome,[4],inactive
same,AC50,[7],8.23 µM (active) and 7.6 µM (active)
same,outcome,[8],inactive
same,AC50,[5],58.4 µM (active) and 100 µM (active)
same,AC50,[10],7.64 µM (active)
same,outcome,[10],inactive
[Cl][Eu]([Cl])[Cl],outcome,[1],inactive
CC(c1cc(C(C)(C)C)cc(C(C)(C)C)c1O)c1cc(C(C)(C)C)cc(C(C)(C)C)c1O,outcome,[1],inactive
COc1ccc(C(=O)c2ccccc2)c(O)c1,outcome,[6],inactive
same,outcome,AR (gene 367) [2],inactive
same,outcome,[3],inactive
same,AC50,[4],4.74 µM (active) and 26.3 µM (active)
same,AC50,[7],26.8 µM (active)
same,outcome,[7],inactive
same,outcome,[8],inactive
same,AC50,[5],11 µM (active) and 16.7 µM (active)
same,AC50,[10],6.73 µM (active)
same,outcome,[10],inactive
CCOB(OCC)OCC,outcome,[1],inactive
CC(=O)OC1CCCCC1C(C)(C)C (stereo not given),outcome,AR (gene 367) [2],inactive
CCC[Si](OC)(OC)OC,outcome,AR (gene 367) [11],inactive
Cc1ccc2c(c1)CCCN2,outcome,[1],inactive
O=C(O)/C=C/c1ccccc1,outcome,[4],inactive
same,outcome,[10],inactive
CCCCCC[C@@H](O)C/C=C\CCCCCCCC(=O)OCC(O)CO (stereo not given in full),outcome,[1],inactive
same,outcome,AR (gene 367) [11],inactive
same,outcome,AR (gene 367) [2],inactive
C=CCOC(=O)c1ccc(C(=O)OCC=C)c(C(=O)OCC=C)c1,outcome,[1],inactive

# Source: PubChem BioAssay (EPA / NIEHS)
